Compound activity as filed in PubChem BioAssay.
Sampled rows, rich in hits. Any-hit rate of the full collection: about 7.9%.
HT1080-NT tox: kills 2HG-producing HT-1080-NT fibrosarcoma cells; HT-1080-NT fibrosarcoma viability, CellTiter-Glo ATP luminescence, 48 h; Potency, µM (highest dose often 46.1 µM), for the others: top-dose activity, negative = less viability, usual class: cytotoxic; 1.6% of 360,000 active; AID 686970;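 note: NT is the 2HG producing partner of a matched IDH1 knockdown line; 0% = DMSO-treated cells and -100% = media-only wells without cells; nearly all actives have a fitted effect of over 55% in size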
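HT-1080-NT; 750 cells/well; 5% FBS RPMI; 48 h compound, 37 degrees C; CellTiter-Glo luminescence; curve fitting and curve-class assignment.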
MCF10A rereplic: induces DNA re-replication in MCF 10a normal breast cells; AID 624296; 2.9% of 350,000 active; Potency, µM (titrated, usually from 46.1 µM), without a hit: top-dose activity, positive = re-replication, usual class: activators; MCF 10A DNA re-replication, Hoechst nuclear intensity, 48 h; note: % of control where 0% means no effect; nearly all actives have a fitted effect of over 50% in size
KB-3-1 cytotox: KB-3-1 parental cell cytotoxicity; KB-3-1 viability, CellTiter-Glo ATP luminescence, 72 h; Potency, µM (top dose mostly 46.1 µM), hits mostly cytotoxic; AID 1347075; 1.4% of 400,000 active; note: % is set by controls: 0 for no effect and ±100 for the full control effect; nearly all actives have a fitted effect of over 60% in size
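Luminescent ATP read-out (CellTiter-Glo) measures survival of drug-naive KB-3-1 cells after 72 h compound exposure at 37 °C. Titration series was screened from lowest to highest concentration, with DMSO vehicle plates as background controls.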
KB-V1 cytotox: kills drug-selected multidrug resistant KB-V1 cells; KB-V1 MDR cells viability, CellTiter-Glo, 72 h; Potency, µM (top dose mostly 46.1 µM), usual class: cytotoxic; 3.4% of 400,000 active; AID 1347076; note: % is set by controls: 0 for no effect and ±100 for the full control effect; nearly all actives have a fitted effect of over 60% in size
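Luminescent ATP read-out (CellTiter-Glo, 10 min) measures survival of drug-selected KB-V1 MDR cells after 72 h, 37 degrees C compound exposure. Medium: phenol-red-free DMEM, 10% FBS. Values from fitted concentration-response curves.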
HT1080 IDH1KD tx: toxicity to HT-1080 IDH1 knockdown cells (counter line); AID 686971; HT-1080 IDH1 knockdown viability, ATP luminescence, 48 h; Potency, µM (titrated, usually from 46.1 µM), inactives show at the highest dose activity, negative = toxicity, most hits filed as cytotoxic; 2% of 360,000 active;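 note: 0% = DMSO wells and -100% = cell-free medium wells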
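After a 2 h attachment period, IDH1KD HT-1080 cells took pin-transferred compound for 48 h at 37 °C; ATP-based luminescence after 10 min room-temperature reagent incubation reported viability.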
SW480 rereplic: induces DNA re-replication in SW480 colon adenocarcinoma cells; SW480 DNA re-replication, Hoechst DNA content imaging, 48 h; Potency, µM (series often up to 46.1 µM), for inactives: at the highest dose re-replication activation, hits mostly activators; 1.8% of 340,000 active; AID 624297; note: % of control where 0% means no effect; nearly all actives have a fitted effect of over 55% in size
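SW480 cells exposed to compounds for 48 hr at 37 C, 5% CO2, then Hoechst-stained 40 min. Nuclear DNA content imaged by fluorescence scanning (405 nm excitation, 500-530 nm emission); re-replication scored as increased high-intensity nuclei.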
* hit, by the source's call; i = inactive; ? = inconclusive; . = no result shown; [ ] = dose if it differs, or a comment. Calls come from the whole dose curve; as a rule, active = well fitted curve in the direction sought with a large enough effect; inconclusive = small, poorly fitted or top-dose-only effect, or another doubt; inactive = no such curve, though single readings can be large; an effect the other way counts as inactive or inconclusive. Potency is the fitted concentration of half-maximal effect.

SMILES | HT1080-NT tox | MCF10A rereplic | KB-3-1 cytotox | KB-V1 cytotox | HT1080 IDH1KD tx | SW480 rereplic
FC(F)(F)c1ccccc1N/N=C/c1cccnc1 | 4% | 10% | ? | i | -5% | -1%
COc1ccc(Nc2nc(NCC3CCCO3)c3ccccc3n2)c(OC)c1 (stereo unspecified) | ? | -1% | i | i | ? | -7%
Cc1cc2oc(=O)cc(CN(C)Cc3ccccc3)c2cc1C(C)C | -5% | 15µM* | i | ? | -24% | ?
COc1cccc(-c2noc(CCC(=O)NC3CCCC3)n2)c1 | 6% | 9% | i | i | 1% | -17%
Cc1cccc(-n2cnc3cc(C(=O)NCC4CCCO4)ccc32)c1 (stereo unspecified) | ? | . | 18µM* | ? | ? | .
CCS(=O)(=O)N1Cc2ccccc2CC1C(=O)Nc1nnc(SCc2ccc(F)cc2)s1 (stereo unspecified) | -16% | ? | i | 4.1µM* | -11% | ?
CC1=NN(C(N)=S)C(=O)C1N=Nc1ccccc1Cl (stereo unspecified) | -1% | ? | i | i | 4% | 8.2µM*
COc1ccc(NC(=O)Cc2nnc(SCC(=O)Nc3ccccc3)n2C)cc1 | 6% | 2% | i | i | 10% | -16%
CCOC(=O)c1c(C)[nH]c(C(=O)CN2C(=O)C(=O)N(CC(C)C)C2=O)c1C | -18% | -6% | i | i | -5% | -7%
NC(=O)c1ccc(N2CCC(C(N)=O)CC2)c([N+](=O)[O-])c1 | -10% | 1% | i | i | 2% | -1%
O=C(CCNS(=O)(=O)c1ccc(Br)cc1)Nc1cccc(F)c1 | -14% | 5% | i | i | -20% | -4%
CC1=NN(C(=O)c2ccc(Cn3cc(Br)c([N+](=O)[O-])n3)o2)C(O)(C(F)(F)F)C1 (stereo unspecified) | -25% | -2% | i | i | -13% | 10µM*
COc1cc2nc(NC(=O)c3ccc(S(=O)(=O)N4CCc5ccccc54)cc3)sc2cc1OC | . | . | ? | 7.3µM* | . | .
CC(=O)N1CCc2c(sc3c2c(=O)n(Cc2ccccc2)c(=O)n3Cc2cc(C)ccc2C)C1 | . | . | i | i | . | .
Cc1ccc(-n2nc(C(=O)c3ccccc3)n3c(=O)c(Cc4ccccc4)nnc23)cc1 | -3% | -4% | i | 16µM* | -3% | 5%
O=C(C1CC(c2ccc(F)cc2)=NO1)N1CCN(Cc2ccccc2)CC1 (stereo unspecified) | -1% | 6% | i | i | -7% | 1%
Clc1ccc(N(CC2CO2)CC2CO2)cc1 (stereo unspecified) | 4% | ? | i | ? | -5% | ?
O=C1c2ccccc2CN2C(=O)c3ccccc3CN12 | -6% | -2% | i | i | 7% | -3%
Cc1ccc(S(=O)(=O)NCc2ccc(C(=O)N3CCc4ccccc4C3)cc2)cc1 | 2% | 16% | i | 4.6µM* | 17% | 11%
CN(c1ccccc1)S(=O)(=O)c1cccc(NC(=O)Cn2cnc3ccccc3c2=O)c1 | -20% | 11% | ? | 23µM* | -9%[9.24 µM] | -2%
CNC(=O)c1c(NC(=O)c2ccc(S(=O)(=O)N3CCCCC3C)cc2)sc2c1CCN(C)C2 (stereo unspecified) | ? | 21µM* | i | i | ? | ?
COc1cc2nc(SCc3ccc(Cl)cc3Cl)n(Cc3cccs3)c(=N)c2cc1OC | -9% | ? | 23µM* | 6.5µM* | -9% | -5%
COc1ccc(NC2=C(Cl)C(=O)N(CCc3ccccc3)C2=O)cc1 | -1% | 0% | i | i | -7% | 2%
CC(C)c1ccc(Nc2ncc3c(n2)CCN(C(=O)Nc2ccc(F)c(Cl)c2)C3)cc1 | ? | . | ? | 18µM* | ? | .
O=C(NCC(c1ccco1)N1CCCC1)c1cccc(S(=O)(=O)Nc2ccc(Br)cc2)c1 (stereo unspecified) | -3% | ? | . | . | 0% | 9%
SMILES | HT1080-NT tox | MCF10A rereplic | KB-3-1 cytotox | KB-V1 cytotox | HT1080 IDH1KD tx | SW480 rereplic
CCC[N+](C)(C)c1ccc(/C=C/c2ccnc3ccccc23)cc1 | . | . | 1.6µM* | ? | . | .
CCC1=NN(C(=O)c2ccc(Br)cc2)C(O)(c2ccc(C)cc2)C1 (stereo unspecified) | -18% | 15% | i | i | -15% | -1%
Cc1ccc(NC(=O)/C(=C\c2ccc([N+](=O)[O-])cc2)NC(=O)c2ccccc2)cc1 | -13% | 3% | i | i | -3% | 0%
CCCCC(=O)Nc1cccc(NC(=O)c2ccccc2Br)c1 | 2% | 4% | i | 5.2µM* | -1% | -5%
OCCOCCn1c(CCNc2nc(-c3ccc(Cl)cc3)cs2)nc2cc(Cl)c(Cl)cc21 | -15% | ? | i | i | -20% | 0%
COc1cc2c(cc1OC)CN(c1nc(CN3CCCC3)nc3sc(C)c(C)c13)CC2 | 15µM* | 11% | i | i | ? | 24%
CCN(c1ccccc1)S(=O)(=O)c1ccc2c(c1)CC(C)N2C(=O)C1CC1 (stereo unspecified) | -2% | 7% | i | i | -5% | -2%
CCc1nc(N(CC)CC)c2oc3ccccc3c2n1 | -21% | 16% | i | i | -15% | 1%
Cc1cccc(-n2ccnc2SCC(=O)Nc2cc(C)on2)c1 | 18% | -13% | i | i | 15% | -9%
CCOC(=O)c1[nH]c2c(c1C)C(=O)CC(c1ccco1)C2 (stereo unspecified) | 1µM* | 9.2µM* | i | i | 0.92µM* | 0.18µM*
Cc1ccc(-c2c(C(=O)Nc3ccccc3F)oc(=O)c3ccccc23)cc1 | . | . | i | i | . | .
CCOC(=O)CCCCC(=O)c1[nH]c(=O)[nH]c1CSc1nc2ccccc2[nH]1 | ? | -11% | i | i | 6% | -4%
OC1(C#Cc2c(-c3ccsc3)oc3ccc(N4CCOCC4)cc23)CCCCC1 | ? | ? | ? | i | ? | ?
COCCNc1oc(-c2ccccc2Cl)nc1S(=O)(=O)c1ccc(C)cc1 | 2% | 5% | . | . | -1% | -3%
CCOC(=O)c1c(N2C(=O)Nc3cc(Cl)c(Cl)cc3N2O)sc2c1CCCCC2 | ? | 2.3µM* | i | i | ? | 0%
Fc1cccc(/C=N/Nc2nncc3ccccc23)c1 | -23% | -1% | i | i | -1% | -59%
COc1ccc(CCNC(=O)C2CCN(Cc3nc(-c4ccccc4C)oc3C)CC2)cc1OC | ? | 22% | ? | 7.3µM* | ? | 2%
Cc1ccccc1N1C(=O)CN(Cc2sccc2C)C1=S | 7% | 10% | ? | 3.3µM* | 1% | ?
